Reference: PubChem BioAssay AID1159580 (chemical genetic matrix, 2015)
The whole screen tested about 5,500 compounds, of which about 2,000 (36%) were called active. Roughly 18% stayed inconclusive and do not appear here. Rule as the data show it: active = normalized growth mostly below about 0.91 (no sharp cut-off); inconclusive = no clear call, values can overlap the other calls; inactive = mostly above about 0.92. This is one part of the list.

Test: chemical genetic growth profiling, strain panel (AID 1159580);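 also: tested at 20 µM; growth read once vehicle control cultures reached saturation at 30 °C; 1 = growth at the plate median or of vehicle wells; lower values mean less growth of the strain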
Settings: growth OD
[1] = S. cerevisiae deletion strains, locus YGR229C, strain SMI1, hits give low values
[2] = S. cerevisiae deletion strains, locus YJR075W, strain HOC1, hits give low values
[3] = S. cerevisiae deletion strains, locus YMR263W, strain SAP30, hits give low values
[4] = S. cerevisiae deletion strains, locus YNL322C, strain KRE1, hits give low values
[5] = S. cerevisiae deletion strains, locus YPL055C, strain LGE1, hits give low values
[6] = S. cerevisiae deletion strains, locus YPL241C, strain CIN2, hits give low values

Measured: normalized growth

O=C(CCCN1CCC2(CC1)C(=O)N(CCc1ccc(N=C=S)cc1)CN2c1ccccc1)c1ccc(F)cc1
inactive: S. cerevisiae deletion strains, locus YAL040C, strain CLN3, hits give low values 1.04 | S. cerevisiae deletion strains, locus YCL061C, strain MRC1 (second series), hits give low values 0.982 | S. cerevisiae deletion strains, locus YDR363W, strain ESC2, hits give low values 0.972 | S. cerevisiae deletion strains, locus YER002W, strain NOP16, hits give low values 1.03 | [1] 0.984 | [2] 0.968 | [3] 0.987 | S. cerevisiae deletion strains, locus YMR307W, strain GAS1, hits give low values 0.982 | S. cerevisiae deletion strains, locus YNL175C, strain NOP13, hits give low values 1 | S. cerevisiae deletion strains, locus YNL197C, strain WHI3, hits give low values 1.02 | S. cerevisiae deletion strains, locus YNL224C, strain SQS1, hits give low values 1.05 | [4] 0.948 | S. cerevisiae deletion strains, locus YOR083W, strain WHI5 (second series), hits give low values 1.08 | [5] 0.916 | [6] 0.984

O=C1c2ccccc2C(=O)N1CN1CCC(O)(c2ccc(Cl)cc2)CC1
inactive: S. cerevisiae deletion strains, locus YAL013W, strain DEP1, hits give low values 0.975 | S. cerevisiae deletion strains, locus YBR229C, strain ROT2, hits give low values 0.982 | S. cerevisiae deletion strains, locus YDL101C, strain DUN1, hits give low values 0.988 | S. cerevisiae deletion strains, locus YDL134C, strain PPH21, hits give low values 1.01 | S. cerevisiae deletion strains, locus YDR150W, strain NUM1, hits give low values 1.01 | S. cerevisiae deletion strains, locus YEL061C, strain CIN8, hits give low values 0.991 | S. cerevisiae deletion strains, locus YGR078C, strain PAC10, hits give low values 0.981 | [1] 0.999 | S. cerevisiae deletion strains, locus YHR030C, strain SLT2, hits give low values 0.953 | S. cerevisiae deletion strains, locus YHR087W, strain rtc3, hits give low values 0.99 | S. cerevisiae deletion strains, locus YJR043C, strain POL32, hits give low values 0.966 | [2] 0.987 | S. cerevisiae deletion strains, locus YKL190W, strain CNB1, hits give low values 1.01 | S. cerevisiae deletion strains, locus YLR039C, strain RIC1, hits give low values 0.988 | S. cerevisiae deletion strains, locus YLR058C, strain SHM2 (second series), hits give low values 0.978 | S. cerevisiae deletion strains, locus YLR085C, strain ARP6, hits give low values 1.06 | S. cerevisiae deletion strains, locus YLR262C, strain YPT6, hits give low values 0.93 | S. cerevisiae deletion strains, locus YML094W, strain GIM5, hits give low values 1.02 | S. cerevisiae deletion strains, locus YMR219W, strain ESC1, hits give low values 0.993 | [3] 0.926 | S. cerevisiae deletion strains, locus YNL128W, strain TEP1, hits give low values 0.987 | S. cerevisiae deletion strains, locus YNL153C, strain GIM3, hits give low values 1.02 | S. cerevisiae deletion strains, locus YNL298W, strain CLA4 (second series), hits give low values 0.974 | [4] 0.985 | S. cerevisiae deletion strains, locus YNR030W, strain Alg12, hits give low values 0.991 | [5] 0.947 | [6] 1.01 | S. cerevisiae deletion strains, locus YPR135W, strain CTF4, hits give low values 0.94 | S. cerevisiae strains, strain wild type, hits give low values 0.992
